Compounds without any hit were thinned out: in the full panel of roughly 83,000, 20% have a hit.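 Growth was measured after 48 h exposure to one concentration of compound in 96-well plates. Values under 10 count as active.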 Calls of active or inactive are those of the source.
Assays:
Test in all cases: NCI-60 one-dose screen, 48 h (100 = growth as untreated, 0 = no growth, -100 = all killed)
Conditions in all cases: 10 µM unless noted
[1] = system: DU-145 prostate
[2] = system: K-562 leukemia
[3] = system: MALME-3M melanoma
[4] = system: MDA-MB-231 breast
[5] = system: RXF 393 renal
[6] = system: SF-268 CNS
[7] = system: SF-295 CNS
[8] = system: SF-539 CNS
[9] = system: UACC-257 melanoma
[10] = system: M14 melanoma
[11] = system: HT29 colon
[12] = system: SNB-75 CNS
[13] = system: SNB-19 CNS
[14] = system: U251 CNS
[15] = system: PC-3 prostate
[16] = system: SK-MEL-5 melanoma
[17] = system: UACC-62 melanoma
[18] = system: LOX IMVI melanoma
[19] = system: SK-MEL-28 melanoma
[20] = system: HCT-15 colon

Measured: growth

COC(=O)[C@@H](C)C[C@H](Cc1ccccc1)NC(=O)c1csc([C@@H](C[C@H](C(C)C)N(C)C(=O)[C@@H](NC(=O)CN(C)C)C2CC2)OC(C)=O)n1
active: [1] 3.44% | [2] 9.12% | [8] 0.502% | [11] -24.4% | [16] -47.6% | [18] 8.77%
inactive: [3] 69.8% | [4] 24.2% | [5] 37.6% | [6] 33.3% | [7] 13.5% | [9] 60.3% | [10] 13% | [12] 37.4% | [13] 41% | [14] 12.7% | [15] 25.9% | [17] 63.8% | [19] 61.3%

CC(CC1CCCCC1)NCc1ccccc1 (configuration not stated)
inactive: [1] 108% | [2] 109% | [3] 88.9% | [4] 97.3% | [5] 99.6% | [6] 103% | [7] 93.6% | [8] 103% | [10] 90.2% | [20] 94.4% | [11] 93.2% | [12] 100% | [13] 100% | [14] 106% | [15] 88.6% | [16] 99.1% | [17] 93.3% | [18] 83.7% | [19] 103%

CN1C(=O)N[C@H]2[C@@H]3NC(=O)c4ccc(Br)n4[C@@H]3C[C@]21O
active: [1] -8.47% | [2] -2.38% | [3] -27.3% | [4] -28% | [5] -27.5% | [6] -2.59% | [7] -36.2% | [8] -59.8% | [10] -70.8% | [20] 3.29% | [11] -15.6% | [12] -70.3% | [13] -15.6% | [14] -13.8% | [15] -11.7% | [16] -76.7% | [17] -54.2% | [18] -42%

COc1cc2ncnc(Nc3ccc(F)c(Cl)c3)c2cc1OCC(=O)N1CCN(C)CC1
inactive: [1] 62.6% | [2] 82.8% | [3] 96.5% | [4] 94.7% | [5] 88.8% | [6] 73.6% | [7] 92.8% | [8] 98.2% | [9] 104% | [10] 97.5% | [11] 90.6% | [12] 92.2% | [13] 79.6% | [14] 101% | [15] 86% | [16] 97.5% | [17] 98.1% | [18] 91.5% | [19] 102%

OCc1ccc2c(c1)OCO2
inactive: [1] 105% | [2] 101% | [3] 97.5% | [4] 102% | [5] 103% | [6] 100% | [7] 93.8% | [8] 96.1% | [10] 103% | [20] 104% | [11] 96.4% | [12] 84.5% | [13] 104% | [14] 95.8% | [15] 94.3% | [16] 102% | [18] 95.3% | [19] 108%

COc1cc(NCCCN=C(N)N)c2ncccc2c1
inactive: [1] 103% | [2] 93.7% | [3] 21.1% | [4] 64.8% | [5] 102% | [6] 25.2% | [7] 88.6% | [9] 90.3% | [10] 100% | [20] 98.6% | [11] 83.9% | [12] 73.4% | [13] 81.8% | [14] 58.5% | [15] 83.7% | [16] 72.1% | [17] 90.3% | [18] 104% | [19] 99.6%

Source: PubChem BioAssay (NCI)
